SRC1 TRFRET art – counter-screen for PPARgamma SRC-1 recruitment agonists: TR-FRET artefact; TR-FRET detection artefact counter-screen, emission ratio; hits give high values; TR-FRET ratio at 8 µM; hit rate 0.34% among 99,000; AID 1051; in the data active means TR-FRET ratio above about 2300
PPARg SRC-2 ag – agonists of SRC-2 recruitment by human PPARgamma; activation, % at 8 µM; PPARgamma LBD-SRC-2 recruitment, biochemical; hit rate 0.34% among 200,000; P37231; in the data active means activation above about 22%
Target sequence (P37231 whole entry, looked up, the tested form may be a part): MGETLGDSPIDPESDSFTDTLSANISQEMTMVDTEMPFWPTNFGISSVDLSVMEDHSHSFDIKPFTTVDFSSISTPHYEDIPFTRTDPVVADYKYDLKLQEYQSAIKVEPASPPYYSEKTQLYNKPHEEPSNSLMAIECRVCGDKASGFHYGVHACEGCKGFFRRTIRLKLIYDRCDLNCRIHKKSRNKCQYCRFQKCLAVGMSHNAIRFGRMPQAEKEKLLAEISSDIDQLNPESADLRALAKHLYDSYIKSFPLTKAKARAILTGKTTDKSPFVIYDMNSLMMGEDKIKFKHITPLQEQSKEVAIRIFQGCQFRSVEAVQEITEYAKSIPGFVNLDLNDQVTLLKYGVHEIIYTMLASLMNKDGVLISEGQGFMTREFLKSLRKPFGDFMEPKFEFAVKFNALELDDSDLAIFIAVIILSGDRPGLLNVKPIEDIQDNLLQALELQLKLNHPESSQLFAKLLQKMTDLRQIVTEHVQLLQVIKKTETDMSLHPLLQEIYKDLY
SRC3 TRFRET art – counter-screen for PPARgamma SRC-3 recruitment agonists: TR-FRET artefact; PPARgamma/SRC-3 format; hits give high values; TR-FRET ratio at 8 µM; hit rate 0.39% among 99,000; AID 1048
PPARg SRC1 recr – agonists of human PPARgamma SRC-1 coactivator recruitment | PPARgamma-SRC-1 coactivator recruitment biochemical assay | AID 631 | activation, % at 8 µM | P37231 | hit rate 0.41% among 200,000; in the data active means activation above about 19%
PPARg SRC3 recr – PPARgamma-driven SRC-3 recruitment agonism | AID 731 | biochemical PPARgamma/SRC-3 coactivator recruitment assay | hit rate 0.26% among 200,000 | activation, % at 8 µM | P37231; in the data active means activation above about 23%
TR-FRET SRC-2 ct – flags TR-FRET format artefacts in PPARgamma SRC-2 recruitment agonist screen | hit rate 0.4% among 200,000 | TR-FRET artefact counter-screen; hits give high values | TR-FRET ratio at 8 µM
Hits are given with their value; - = inactive; . = no result shown. Hits are enriched below; roughly 0.9% of the tested compounds scored in any of these assays. Unless noted, no stated cut-off is given here; in the data, active means TR-FRET ratio above about 2000; inactive means the rest.

SMILES	SRC1 TRFRET art	PPARg SRC-2 ag	SRC3 TRFRET art	PPARg SRC1 recr	PPARg SRC3 recr	TR-FRET SRC-2 ct
COc1ccc(-c2cc(-c3cccs3)c(C#N)c(SCC(=O)NCc3ccccc3OC)n2)cc1	.	-	.	27	-	-
O=C(Nc1cccnc1)c1cc(-c2ccc(F)cc2)on1	-	-	-	-	-	-
CCOC(=O)c1sc(N2C(=O)C(O)=C(C(=O)c3ccco3)C2c2ccccc2)nc1C (stereo unspecified)	.	-	.	-	-	-
CCOC(=O)c1c(NC(=O)CSc2c[nH]c3ccccc23)sc2c1CCCC2	-	-	4458	-	-	-
COc1cccc(C(=O)NCc2ccc3c(c2)cc(C)n3C)c1	2604	-	2355	-	-	2069
CCCCc1ccc(NC(=O)COc2ccc(C(=O)Nc3ccccc3C)cc2)cc1	-	-	-	-	-	-
COc1ccc(CC(=O)NCc2nnc(SCC(=O)Nc3ccccc3)n2C)cc1	-	-	-	-	-	-
COCCCNc1nc(SCc2ccccc2)nc2sc3c(c12)CCC3	.	-	.	-	-	-
CCN(CC)C(=O)CSc1nc2ncccc2[nH]1	.	-	.	-	32	-
CCN(CC)C(=O)CN1C(=O)C2CC=C(Cl)CC2C1=O (stereo unspecified)	.	-	.	-	-	-
COc1ccc(CSc2nnc(Cc3sc(-c4ccccc4)nc3-c3ccccc3)o2)cc1	.	-	.	-	-	3227
Cn1c(NCCN2CCOCC2)nc2c1c(=O)n(Cc1cccc(Cl)c1)c(=O)n2C	.	-	.	-	-	-
COc1ccc(N2C(=O)CC(Sc3nnc(-c4ccccc4)o3)C2=O)cc1 (stereo unspecified)	-	-	-	-	-	-
CNC(=S)N1N=C(c2ccc(C)cc2)CC1c1ccc(OC)cc1 (stereo unspecified)	.	-	.	-	-	-
Cc1ccc(C2C(C#N)=C(N)SC(N)=C2C#N)o1	.	23	.	19	-	2112
COc1ccc(NS(=O)(=O)c2ccc(N3CCCC3)c(NC(=S)Nc3cccc(S(=O)(=O)N(C)C)c3)c2)cc1	2504	-	-	-	-	-
COc1ccc(OC)c(-c2csc(NC(=O)c3ccc(OCC4CCCO4)cc3)n2)c1 (stereo unspecified)	-	-	2496	-	-	-
O=C(COC(=O)c1ccc(Cl)c(S(=O)(=O)N2CCc3ccccc3C2)c1)Nc1ncc(Cl)cc1Cl	-	-	2156	-	-	-
CCOCCn1c(=NC(=O)c2cc(Cl)sc2Cl)sc2cc(S(N)(=O)=O)ccc21	-	-	4758	-	30	-
COc1ccc(CCn2c(-c3ccc(Cl)cc3)n[nH]c2=S)cc1OC	-	-	-	-	-	-
Cc1nc(SCC(=O)OCc2ccccc2)c(C#N)c(-c2ccccc2)c1C(=O)Nc1ccccc1	.	-	.	-	-	2287
COc1ccc2nc(C)cc(SCC(=O)Nc3c(C)cccc3C)c2c1	-	26	-	-	-	1994
Cc1ccc(C(=O)CSc2nc(-c3ccccc3)ccc2C#N)cc1	-	-	-	-	-	-
O=C(NCc1ccccn1)c1cc(-c2ccccc2)nc2ccccc12	-	-	-	-	-	-
O=c1[nH]c(=S)[nH]c2sccc12	-	-	-	-	-	2050
SMILES	SRC1 TRFRET art	PPARg SRC-2 ag	SRC3 TRFRET art	PPARg SRC1 recr	PPARg SRC3 recr	TR-FRET SRC-2 ct
Cc1cc(N2C(=O)C(O)=C(C(=O)c3ccco3)C2c2ccc(O)cc2)no1 (stereo unspecified)	.	-	.	-	-	-
Cc1ccccc1NC(C)C(=O)N/N=C/c1ccccc1OCc1cccc(Br)c1 (stereo unspecified)	.	-	.	-	-	-
c1ccc(CSc2ncnc3c2oc2ccccc23)cc1	.	62	.	59	84	2898
CCCCC(CC)Cn1c(N)c(C#N)c2nc3ccccc3nc21 (stereo unspecified)	.	-	.	-	-	-
O=C(C1=C[C@@H](c2ccc(Br)cc2)C[C@@H](OCCCCO)O1)N1CCN(Cc2ccc3c(c2)OCO3)CC1	-	-	-	-	31	-
CCOC(=O)c1c(NC(=O)CSc2nnc(-c3c[nH]c4ccccc34)n2CCOC)sc2c1CCCCC2	-	-	-	-	-	-
O=C1CSC(c2cccc(Cl)c2Cl)N1c1ccccn1 (stereo unspecified)	-	-	-	-	-	-
Cn1c(N)c(C(=O)c2ccc(Cl)cc2)c(=O)n(C)c1=O	-	-	-	-	-	-
COc1cc(/C=N/NC(=O)c2ccc(CSc3nncn3C)cc2)cc(OC)c1O	-	-	-	-	-	-
Cc1ccc(S(=O)(=O)Nc2ccc(-c3csc(-c4ccccc4)n3)cc2)cc1	-	-	2149	-	-	-
CCN1CCCC1CNC(=O)c1cc2c(-c3ccc(Cl)cc3)nn(C)c2s1 (stereo unspecified)	.	-	.	22	-	-
O=C(CSc1nnnn1Cc1ccccc1)NCC(=O)c1ccccc1	.	23	.	-	-	-
Cc1nnc2sc(-c3ccc(NC(=O)c4ccc(-c5ccc(Cl)cc5Cl)o4)cc3)nn12	.	-	.	19	-	-
Cc1ccccc1NC(=O)c1c(C)nc(SCC(=O)OCc2ccccc2)c(C#N)c1-c1ccc(F)cc1	-	-	-	-	-	-
CC(=O)Oc1ccc2c(=O)c(Oc3ccccc3[N+](=O)[O-])coc2c1	-	-	-	-	-	-
CC(C)NC(=O)COC(=O)c1cccc(NS(=O)(=O)/C=C/c2ccccc2)c1	-	22	-	-	-	-
Cc1ccc(S(=O)(=O)NNC(=O)C2CCN(Cc3ccccc3)CC2)cc1	.	-	.	-	-	-
C#CCSc1nnc(CSc2nc3ccccc3s2)n1-c1ccccc1	.	-	.	-	-	-
CN(C)C(=O)CN1C(=O)C2CC=C(Cl)CC2C1=O (stereo unspecified)	.	-	.	-	-	-
Cc1ccc(NC(=O)c2cc(S(=O)(=O)N3CCCCC3)cs2)cc1	.	-	.	-	-	-
Cc1ccc(-c2nnn(CC(=O)N(Cc3cccs3)C(C(=O)NC3CCCC3)c3ccco3)n2)o1 (stereo unspecified)	.	-	.	-	-	-
COc1ccc(NC(=O)CSc2nnc(CNC(=O)COc3ccc(Cl)cc3)o2)cc1	-	-	-	-	-	-
O=C(NCc1ccco1)c1ccc(S(=O)(=O)c2cccc(S(=O)(=O)N3CCOCC3)c2)cc1	.	-	.	-	-	-
CC(=O)Nc1ccc(Br)c2ccccc12	2333	-	2311	-	-	2043
COC(=O)c1ccc(NC(=O)CSc2nnc(C(C)NC(=O)c3ccccc3Cl)n2C)cc1 (stereo unspecified)	.	-	.	-	-	-
SMILES	SRC1 TRFRET art	PPARg SRC-2 ag	SRC3 TRFRET art	PPARg SRC1 recr	PPARg SRC3 recr	TR-FRET SRC-2 ct
COc1ccc(C2(O)CCN(CC(=O)Nc3nccs3)CC2)c(OC)c1	.	-	.	-	-	1972
Cc1c(N=Nc2ccc(O)cc2)c(=O)n(-c2ccccc2)n1C	-	-	2164	-	-	-
Clc1ccc(-c2ccc(C=Nc3ccc(N4CCOCC4)cc3)o2)cc1	-	-	-	-	-	-
CCc1nc(SCc2ccc(F)cc2)[nH]c(=O)c1C#N	.	57	.	-	-	2794
CC1CCc2nn(CC(=O)NCCCN3CCOCC3)cc2C1 (stereo unspecified)	.	-	.	-	-	-
Cc1cc(N2C3CCC2CC(O)(c2ccc(F)cc2)C3)nc(-c2ccccc2)n1 (stereo unspecified)	.	-	.	-	-	-
O=C(Nc1nc2c(ccc3ccccc32)s1)c1cc([N+](=O)[O-])ccc1N1CCOCC1	-	-	-	-	-	-
O=C(COc1ccc(/C=N/NC(=O)c2cc3ccccc3o2)cc1Br)Nc1ccccc1	.	63	.	-	-	3281
O=C(N/N=C/c1ccco1)c1ccc(NC(=O)c2ccccc2Cl)cc1	-	-	-	-	-	1979

Screening results from PubChem BioAssay.
